Test systems include DU-145 prostate; K-562 leukemia; MALME-3M melanoma; MDA-MB-231 breast; RXF 393 renal; SF-268 CNS; SF-295 CNS; SF-539 CNS; UACC-257 melanoma; M14 melanoma; HCT-15 colon; HT29 colon; SNB-75 CNS; SNB-19 CNS; U251 CNS; PC-3 prostate; SK-MEL-5 melanoma; UACC-62 melanoma; LOX IMVI melanoma; SK-MEL-28 melanoma.
Experiment in all cases: NCI-60 one-dose screen, 48 h (100 = growth as untreated, 0 = no growth, -100 = all killed)
Settings in all cases: 10 µM unless noted

About 83,000 compounds went through this panel and 20% of them were active in at least one assay; those are over-represented in the sample as a whole.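 Treatment: one concentration, 48 hours, 96-well format. Scoring: percent growth, with anything below 10 considered active.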 Values without a mark were called inactive. Calls of active or inactive are those of the source.

Regarding `CC(=O)OC(c1ccccc1)C1CCOC1=O` (stereo not given), the growth in the experiment on DU-145 prostate is 115%; in the experiment with K-562 leukemia, 108%; in the experiment on MALME-3M melanoma, 107%; with MDA-MB-231 breast, 103%; in the experiment with RXF 393 renal, 101%; with SF-268 CNS it was 110%. Moreover, the growth was 94.6% with SF-295 CNS; 101% in the experiment on SF-539 CNS; 102% in the experiment on UACC-257 melanoma; 99.9% in the experiment with M14 melanoma; 97.1% in the experiment with HCT-15 colon; 99.5% in the experiment with HT29 colon. Further, the growth is 79.2% in the experiment on SNB-75 CNS; 109% in the experiment on SNB-19 CNS; 99.1% in the experiment with U251 CNS; 100% in the experiment on PC-3 prostate; 102% in the experiment on SK-MEL-5 melanoma; 87.2% in the experiment with UACC-62 melanoma. In addition, the growth in the experiment with LOX IMVI melanoma is 96.7%; with SK-MEL-28 melanoma it was 113%.

Turning to `CNC1=C([N+](=O)[O-])C(c2ccc(OC)cc2)C(C#N)=C(c2cccs2)O1` (stereo not given), the growth in the experiment on DU-145 prostate is 113%; in the experiment with K-562 leukemia it was 105%; with MALME-3M melanoma, 98.6%; in the experiment with MDA-MB-231 breast it was 99.5%; in the experiment with RXF 393 renal, 121%; in the experiment with SF-268 CNS, 101%. In addition, the growth with SF-295 CNS is 101%; in the experiment on SF-539 CNS, 100%; in the experiment with UACC-257 melanoma it was 106%; in the experiment with M14 melanoma, 103%; with HCT-15 colon it was 108%; in the experiment on HT29 colon, 118%. In addition, the growth was 95.5% in the experiment on SNB-75 CNS; 105% in the experiment with SNB-19 CNS; 101% with U251 CNS; 101% with PC-3 prostate; 100% in the experiment with SK-MEL-5 melanoma; 101% in the experiment on UACC-62 melanoma. Also, the values for the growth in the experiment on LOX IMVI melanoma and in the experiment on SK-MEL-28 melanoma were 95.3% and 122%, respectively.

As for `CCCCC#Cc1c(I)n(C)c(=O)[nH]c1=O`, the growth in the experiment with DU-145 prostate is 20.8%; in the experiment on K-562 leukemia it was -43.7% (active); in the experiment with MALME-3M melanoma, -85.4% (active); in the experiment with MDA-MB-231 breast, -67.7% (active); in the experiment with RXF 393 renal, -81.7% (active); in the experiment with SF-268 CNS it was 26.5%. Further, the growth in the experiment on SF-295 CNS is 92.3%; in the experiment with SF-539 CNS, 66.7%; with UACC-257 melanoma it was -48.4% (active); with M14 melanoma, -7.41% (active); in the experiment on HCT-15 colon it was -92.5% (active); in the experiment on HT29 colon, -75.3% (active). Further, the growth in the experiment on SNB-75 CNS was 82.6%; in the experiment with SNB-19 CNS, 99.7%; with U251 CNS it was 2.73% (active); in the experiment on PC-3 prostate, 60.2%; in the experiment on SK-MEL-5 melanoma it was 62.5%; in the experiment on UACC-62 melanoma, -13.5% (active). Further, the growth in the experiment on LOX IMVI melanoma is -63.7% (active); in the experiment on SK-MEL-28 melanoma, -85.6% (active).

Take `Nc1c(C(=O)Nc2cccc(Cl)c2)sc2nc3c(cc12)CCCC3`: the growth is 104% in the experiment with DU-145 prostate; 48.3% in the experiment on K-562 leukemia; 102% in the experiment on MALME-3M melanoma; 93.3% in the experiment on MDA-MB-231 breast; 103% in the experiment with RXF 393 renal; 102% with SF-268 CNS. The growth in the experiment with SF-295 CNS was 91.6%; in the experiment with SF-539 CNS, 86.9%; with UACC-257 melanoma it was 79.1%; with M14 melanoma, 78.6%; with HCT-15 colon, 78.8%; with HT29 colon, 68.2%. For the same compound, the growth in the experiment on SNB-75 CNS was 101%; in the experiment with SNB-19 CNS it was 92.2%; in the experiment with U251 CNS, 89.3%; in the experiment on PC-3 prostate, 80.2%; with SK-MEL-5 melanoma it was 88.2%; in the experiment on UACC-62 melanoma, 70.2%. The growth in the experiment with LOX IMVI melanoma was 93%; with SK-MEL-28 melanoma, 91.1%.

With `C=C(C)[C@@H]1CCC[C@]2(C(=O)O)CC[C@]3(C)[C@@H](CC[C@@H]4[C@@]5(C)C/C(=C/c6ccncc6)C(=O)C(C)(C)[C@@H]5CC[C@]43C)[C@@H]12`, the growth was 32.9% with DU-145 prostate; 13.7% with K-562 leukemia; 72% with MALME-3M melanoma; 12.2% in the experiment with MDA-MB-231 breast; 34.4% in the experiment on RXF 393 renal; 52.1% in the experiment on SF-268 CNS. For the same compound, the growth with SF-295 CNS is 27.2%; in the experiment on SF-539 CNS, 26.3%; in the experiment with UACC-257 melanoma, 57.9%; in the experiment with M14 melanoma it was 45.8%; in the experiment on HCT-15 colon, 5.49% (active); in the experiment with HT29 colon, 14.8%. The growth in the experiment on SNB-75 CNS was 52.6%; in the experiment with SNB-19 CNS, 46.1%; in the experiment with U251 CNS, 17%; in the experiment with PC-3 prostate, 27.4%; with SK-MEL-5 melanoma, 10.6%; in the experiment on UACC-62 melanoma it was 26.8%. The growth with LOX IMVI melanoma was -9.49% (active); with SK-MEL-28 melanoma, 48.4%.

In the case of `NNCCc1ccc(NC(=O)CCCc2ccc(C(=O)Nc3ccccc3N)cc2)cc1`, the growth was 90.7% in the experiment on DU-145 prostate; 43.5% with K-562 leukemia; 56.9% in the experiment on MALME-3M melanoma; 67.5% with MDA-MB-231 breast; 75.2% in the experiment with RXF 393 renal; 72.3% in the experiment with SF-268 CNS. In addition, the growth was 69% in the experiment on SF-295 CNS; 60.8% with SF-539 CNS; 41.4% in the experiment with UACC-257 melanoma; 72% with M14 melanoma; 96.8% in the experiment with HCT-15 colon; 51.1% in the experiment on HT29 colon. Moreover, the growth in the experiment with SNB-75 CNS was 68.2%; with SNB-19 CNS, 85.5%; in the experiment with U251 CNS, 54.1%; in the experiment with PC-3 prostate, 55.1%; in the experiment on SK-MEL-5 melanoma, 57.1%; with UACC-62 melanoma, 49.2%. Moreover, the growth is 63.7% with LOX IMVI melanoma and 75.6% with SK-MEL-28 melanoma.

`COc1ccc(-c2nc(-c3cn(C)c4ncccc34)cs2)cc1`: the growth with DU-145 prostate was 15.2% [100 µM]; in the experiment with K-562 leukemia, 11% [100 µM]; in the experiment with MALME-3M melanoma, -54.9% [100 µM] (active); in the experiment with MDA-MB-231 breast, 15.9% [100 µM]; in the experiment on RXF 393 renal it was -12.6% [100 µM] (active); with SF-268 CNS it was 23.4% [100 µM]. The growth was -25.5% [100 µM] (active) with SF-295 CNS; -67.2% [100 µM] (active) in the experiment with SF-539 CNS; 17.5% [100 µM] in the experiment with UACC-257 melanoma; -69.6% [100 µM] (active) with M14 melanoma; -1.17% [100 µM] (active) in the experiment on HCT-15 colon; -63.2% [100 µM] (active) in the experiment with HT29 colon. Also, the growth with SNB-75 CNS is -3.6% [100 µM] (active); in the experiment on SNB-19 CNS it was 23.2% [100 µM]; with U251 CNS it was 3.9% [100 µM] (active); with PC-3 prostate, -28.2% [100 µM] (active); with SK-MEL-5 melanoma it was -83.4% [100 µM] (active); with UACC-62 melanoma, -20.1% [100 µM] (active). The growth in the experiment on LOX IMVI melanoma is -47.1% [100 µM] (active); with SK-MEL-28 melanoma, 37.9% [100 µM].

(Values after PubChem BioAssay (NCI).)
